ERG-DNA inh – inhibitors of human ERG Ets domain-DNA interaction; P11308; fluorescence polarization, His-ERG Ets domain / labelled DNA; Potency, µM (series often up to 76.9 µM), for the others: at the top dose FP activity, negative = inhibition, hits mostly inhibitors; 370,000 tested, 0.028% active; active means well fitted inhibition curve with a large enough effect in the polarisation, with a control signal flat; inconclusive means small, poorly fitted or top-dose-only effect, or effect the other way, or a change in a side signal; inactive means no such curve, though single readings can be large or run the other way; the % refers to the polarisation;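 further: polarization taken with two DNA probes labelled with fluorescein and Texas red; % of control where 0% means no effect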
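His-tagged ERG Ets domain (1 uM in the protein solution; 300mM KCl, 50mM Tris-HCl, 1mM EDTA, 1mM DTT, pH 7.5) received compound, then a probe mix of 5 nM fluorescein-DNA and 100nM Texas-615-DNA. Fluorescence polarization was read for both dyes.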
RECQ1 helicase – blocks DNA unwinding by human RECQ1; 240,000 tested, 0.54% active; P46063; RECQ1 DNA unwinding, red fluorescence kinetic read; Potency, µM (top dose mostly 57.3 µM), for the others: at the top dose activity, negative = inhibition, most hits filed as inhibitors;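 further: plate controls were vehicle for no effect and no enzyme for full effect; nearly all actives have a fitted effect of over 30% in size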
Target sequence (P46063 whole entry, looked up): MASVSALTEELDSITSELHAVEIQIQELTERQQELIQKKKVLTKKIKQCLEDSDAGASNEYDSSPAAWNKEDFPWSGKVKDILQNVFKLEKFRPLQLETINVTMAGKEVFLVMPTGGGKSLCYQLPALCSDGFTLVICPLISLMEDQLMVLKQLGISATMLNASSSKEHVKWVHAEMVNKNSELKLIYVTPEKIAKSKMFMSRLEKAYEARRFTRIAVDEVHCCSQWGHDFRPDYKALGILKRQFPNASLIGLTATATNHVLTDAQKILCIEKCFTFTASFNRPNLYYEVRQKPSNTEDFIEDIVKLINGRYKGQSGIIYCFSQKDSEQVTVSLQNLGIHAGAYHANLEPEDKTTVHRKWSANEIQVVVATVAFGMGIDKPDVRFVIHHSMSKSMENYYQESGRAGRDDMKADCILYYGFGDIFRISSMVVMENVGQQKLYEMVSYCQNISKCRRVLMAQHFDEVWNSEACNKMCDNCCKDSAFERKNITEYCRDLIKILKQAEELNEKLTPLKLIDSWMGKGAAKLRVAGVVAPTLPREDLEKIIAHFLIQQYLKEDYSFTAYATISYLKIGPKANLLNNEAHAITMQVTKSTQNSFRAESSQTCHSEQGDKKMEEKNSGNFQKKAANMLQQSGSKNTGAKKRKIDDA
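RECQ1T1 50 nM; forked duplex (20 bp + 30-nt ss tails) 200 nM, ATP 2 mM final; pH 8.0, 2 mM MgCl2, 2.5 ug/ml poly(dI-dC); 15 min compound preincubation; discontinuous kinetic read over 2 h at RT.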
GCN5L2 inh – inhibitors of human GCN5L2 histone acetyltransferase | Q92830 | GCN5L2 HAT assay, ThioGlo1 CoA-SH fluorescence | Potency, µM (doses to about 58.9 µM), inactives show at the highest dose activity change, negative = inhibition, most hits filed as inhibitors | 390,000 tested, 0.21% active | AID 504327; further: on the % scale 0 is the no-effect control and ±100 the full control effect
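Enzyme at 20nM final was mixed with library compounds for 15 min at room temperature. Peptide H3(1-25) at 75uM, acetyl-CoA at 70uM and ThioGlo1 at 50uM were then added. Plates were read immediately and after 20 min (Ex340nm/Em540nm).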
WRN inhibitor – WRN helicase (human) inhibition. Q14191. WRN helicase unwinding, fluorescent forked duplex, kinetic. Potency, µM (series often up to 114 µM), for inactives: at the highest dose activity change, negative = inhibition, usual class: inhibitors. 360,000 tested, 0.46% active; further: on the % scale 0 is the no-effect control and ±100 the full control effect; nearly all actives have a fitted effect of over 55% in size
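Fluorescence dequenching readout, ex 525 nm/em 598 nm, kinetic mode: forked duplex DNA (100 nM final) with adjacent fluorophore and quencher unwound by WRN (20 nM final) with 2 mM ATP. Compound preincubation 15 min, room temperature.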
BLM helicase inh – Bloom syndrome helicase (human) inhibition; 350,000 tested, 0.2% active; Potency, µM (top dose mostly 56.1 µM), inactives show at the highest dose activity change, negative = inhibition, hits mostly inhibitors; recombinant BLM DNA unwinding, fluorescence dequenching;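 further: plate controls were vehicle for no effect and no enzyme for full effect; nearly all actives have a fitted effect of over 35% in size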
APEX1 inh – blocks human APE1 abasic DNA cleavage. P27695. recombinant APE1, TAMRA/BHQ-2 abasic DNA cleavage fluorescence. Potency, µM (highest dose often 65.8 µM), inactives show top-dose activity change, negative = inhibition, hits mostly inhibitors. 350,000 tested, 0.35% active. AID 2517;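 further: plate controls were vehicle for no effect and reference inhibitor for full effect; nearly all actives have a fitted effect of over 55% in size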
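Readout is kinetic fluorescence (ex 525, em 598 nm) from cleavage of 50 nM TAMRA/BHQ-2 THF abasic duplex by 0.75 nM APE1, compound added 15 min beforehand at RT.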
* = called active by the depositor; i = inactive; ? = inconclusive; nt = not tested or not shown; ! = repeats disagree; [ ] = dose if it differs, or a comment. Only some compounds are listed: those with a hit (about 0.88% of all), similar ones and a draw of the others. Unless noted, the call rests on the fitted dose curve; in most records, active means well fitted curve in the direction sought with a large enough effect; inconclusive means small, poorly fitted or top-dose-only effect, or another doubt; inactive means no such curve, though single readings can be large; an effect the other way counts as inactive or inconclusive. Potency means the concentration at half of the fitted maximal effect.

SMILES	ERG-DNA inh	RECQ1 helicase	GCN5L2 inh	WRN inhibitor	BLM helicase inh	APEX1 inh
CN1/C(=C\C=C\C2=[N+](C)c3ccc4ccccc4c3C2(C)C)C(C)(C)c2ccccc21	nt	28.2µM*	-21.0%	nt	31.6µM*	28.2µM*
NC1CCCC[C@@H]1N (some centres undefined)	nt	-9.3%	49.0%	nt	-1.2%	10.3%
CC[C@H](C)[C@H](NC(=O)[C@H](CO)NC(=O)[C@H](CC(N)=O)NC(=O)[C@H](CC(C)C)NC(=O)[C@H](Cc1ccc(O)cc1)NC(=O)[C@H](CCCCN)NC(=O)[C@H](CCCCN)NC(=O)[C@@H](NC(=O)[C@H](C)NC(=O)[C@H](CCSC)NC(=O)[C@H](CCC(N)=O)NC(=O)[C@H](CCCCN)NC(=O)[C@H](CCCNC(=N)N)NC(=O)[C@H](CC(C)C)NC(=O)[C@H](CCCNC(=N)N)NC(=O)[C@@H](NC(=O)[C@H](Cc1ccc(O)cc1)NC(=O)[C@H](CC(N)=O)NC(=O)[C@H](CC(=O)O)NC(=O)[C@@H](NC(=O)[C@H](Cc1ccccc1)NC(=O)[C@@H](NC(=O)[C@H](C)NC(=O)[C@H](CC(=O)O)NC(=O)[C@H](CO)NC(=O)[C@@H](N)Cc1cnc[nH]1)C(C)C)[C@@H](C)O)[C@@H](C)O)C(C)C)C(=O)N[C@@H](CC(C)C)C(=O)N[C@@H](CC(N)=O)C(N)=O	nt	-1.3%	8.0%	nt	8.0%	14.4%
COc1ccc2c(c1OC)CN(C)CCc1cc3c(cc1C(=O)C2)OCO3	-2.2%	i	11.1%	-3.3%	-5.6%	0.9%
c1ccc(CN2CCC3(CCc4ccccc43)CC2)cc1	nt	-13.2%	-16.1%	nt	-9.3%	?
COc1cc(N2CCOCC2)ccc1/C=C1\C(=O)NC(=O)N(Cc2cccs2)C1=O	39.3%	i	-12.7%	50.1µM*	-5.8%	-2.0%
C=C(C)[C@H]1CN[C@H](C(=O)O)[C@H]1CC(=O)O	0.8%	-7.6%	31.6µM*!	-2.1%	2.1%	0.0%
CN(C(=O)Cc1ccc(Cl)c(Cl)c1)C(CN1CCCC1)c1cccc(N=C=S)c1 (centres undefined)	nt	-3.1%	2.6%	nt	nt	3.6%
O=C1NC(=S)N(c2ccc(F)cc2)C(=O)/C1=C/c1ccco1	nt	nt	5.62µM*	nt	3.16µM*	0.212µM*
COc1ccc(OC)c(N2C(=O)/C(=C/c3ccco3)C(=O)NC2=S)c1	34.5%	nt	12.6µM*	3.16µM*	1.58µM*	0.0947µM*
COC(=O)[C@@H]1[C@H]2CC[C@@H](C[C@H]1OC(=O)c1ccccc1)N2C	nt	nt	nt	nt	nt	-3.3%
[Cl-].[Cl-].[Hg+2]	nt	-9.1%	0.141µM*	nt	-7.2%	nt
CC(=O)[O-].CC(=O)[O-].O.O.O.[Pb+2]	nt	-3.4%	nt	nt	nt	-3.5%
CCCCOCCOP(=O)(OCCOCCCC)OCCOCCCC	nt	-2.6%	nt	nt	nt	-0.8%
COc1cc(NS(=O)(=O)c2ccc(NC(=S)NC(=O)CC(C)C)cc2)nc(OC)n1	10.4%	0.5%	-2.1%	-8.5%	-6.4%	?
N#CC1=C(N)Oc2n[nH]c(-c3cccs3)c2C1c1ccco1 (centres undefined)	3.1%	31.6µM*	-5.0%	-31.6%	-13.2%	-0.5%
Cc1cccc(N2C(=O)/C(=C/c3ccc(CN(CCC#N)S(C)(=O)=O)o3)C(=O)NC2=S)c1	19.7%	17.8µM*	-13.7%	28.2µM*	-7.7%	?
CN1/C(=C\C=Nc2ccccc2)C(C)(C)c2ccccc21	?	?	-8.3%	-14.7%	-2.0%	?
COc1c(C)cc(C(=O)C2CCCN(Cc3cnc(C)s3)C2)cc1C (centres undefined)	-12.9%	i	-3.1%	-12.3%	-3.5%	12.0%
Nc1cc(Cl)ccc1O	nt	4.3%	nt	nt	nt	4.9%
COc1ccc(Cc2c(O)[nH]c(=S)[nH]c2=O)cc1	15.3%	nt	6.31µM*	-35.9%	-1.7%	-1.4%
Nc1cccc2ccccc12	nt	-2.3%	nt	nt	nt	?
Cc1ccc(-n2c(O)c(/C=N/N3CCCCC3c3cccnc3)c(=O)[nH]c2=S)cc1 (centres undefined)	30.7%	31.6µM*	7.1%	-12.2%	-5.3%	-6.4%
C=C(C)C(N)=O	nt	-10.7%	nt	nt	nt	14.5%
Cn1c(O)c(/C=N/NC(=O)c2ccncc2)c(=O)n(C)c1=S	31.3%	-1.6%	-17.4%	-9.6%	-8.2%	-2.7%
SMILES	ERG-DNA inh	RECQ1 helicase	GCN5L2 inh	WRN inhibitor	BLM helicase inh	APEX1 inh
C=CCn1c(CSc2ccccc2[N+](=O)[O-])n[nH]c1=S	-1.9%	nt	-19.5%	39.8µM*	-25.4%	?
CCCOc1ccc(N2C(=O)CC(N3CC=C(c4ccccc4)CC3)C2=O)cc1 (centres undefined)	16.6%	-1.4%	1.7%	-0.6%	-7.6%	3.3%
O=c1[nH]c(=O)n(CCC2=CCCCC2)c(O)c1C=NCCCn1ccnc1	5.6%	-7.6%	-6.0%	-9.3%	-1.4%	-0.4%
O=C(c1cccc(C(F)(F)F)c1)C1CCCN(Cc2ncc[nH]2)C1 (centres undefined)	-2.5%	i	0.159µM*	1.2%	-7.1%	-2.3%
CN(C)c1c([N+](=O)[O-])cc(N2C(=O)C=CC2=O)cc1[N+](=O)[O-]	-3.6%	nt	nt	35.5µM*	nt	nt
Cc1ccc(C)c(NC(=S)NC2CC3CCC(C2)N3Cc2ccco2)c1 (centres undefined)	nt	11.6%	2µM*	-8.7%	4.2%	11.5%
O=C(CCCCCCCCCCC(=O)NCc1cccnc1)NCc1cccnc1	8.0%	-3.5%	-2.7%	-3.1%	-0.9%	?
C=CCN1C(=O)/C(=C/c2ccc3c(c2)CCCN3CCC)C(=O)NC1=S	48.2%	?	-18.5%	56.2µM*	-8.7%	-11.3%
CCOc1cc(C=C2C(=O)NC(=O)NC2=O)ccc1OS(=O)(=O)c1ccccc1	2.6%	i	-13.2%	44.7µM*	-4.4%	-4.8%
CCCCC(CC)COC(=O)CCCCC(=O)OCC(CC)CCCC (centres undefined)	28.2µM*	-1.2%	-1.4%	2.0%	nt	-9.5%
CCn1nc(-c2ccccc2)nc2c(=O)n(C)c(=O)nc1-2	-17.0%	-24.9%	?	-18.3%	1.41µM*	?
CCOP(=S)(OCC)Oc1ccc([N+](=O)[O-])cc1	nt	-9.2%	nt	nt	nt	-3.3%
O=C1NC(=O)C(Sc2ccccc2[N+](=O)[O-])C(=O)N1	-3.0%	nt	-17.0%	?	-0.2%	38.8%

From PubChem BioAssay
